{"source": "PubChem BioAssay (NCATS)", "note": "Values joined by “and” are separate entries in the source; they are usually repeats but may differ in a detail not shown here. Equal entries are not always repeated. Inconclusive results are not listed. Unmarked numbers belong to inactive results. Active and inactive are the calls of the source. The call rests on the fitted dose curve; in most records, active means well fitted cell-killing curve with a large enough effect; inconclusive means small, poorly fitted or top-dose-only effect, or effect the other way; inactive means no such curve, though single readings can be large or run the other way. Potency means the concentration at half of the fitted maximal effect."}
{"assay": "Viability qHTS for spleen associated tyrosine kinase inhibitor (SYKi) drug resistant MV4-11 cells (AID 1963824); further: nearly all actives have a fitted effect of over 35% in size", "details": "SYKi-resistant MV4-11 viability, CellTiter-Glo, 72 h; series mostly up to 45 µM; viability, % of control: at the top concentration", "excerpt": "Department of Medicine, Hematology/Oncology\nUniversity Hospital Frankfurt, Germany.\nTrials have shown promising clinical activity of the selective SYK inhibitor entospletinib in patients with high expressing HOXA9/MEIS1 acute leukemias. As the development of resistance mechanisms is a common problem in the use of targeted drugs, we performed a chemical library screen to identify drug sensitivities in SYK inhibitor resistant AML cells. […] Glucocorticoids are potent immunosuppressants which work in part by inhibiting the transcription of cytokine genes.\nDescribed herein is a viability screen to look for activity in the SYK inhibitor drug resistant cell line against four NCATS compound libraries (MIPE 5.0, NPC, NPACT, and Kinase) totaling 11372 compounds. Active hits were reacquired for confirmation and further secondary assay testing.\nSEQUENCE No. (e.g., 1, 2, 3, etc.); […] (e.g., Cells, Incubation, Reagent, etc.); VALUE; DESCRIPTION.\n1; Media; 2uL; white, solid-bottom Corning assay plate.\n2; Compounds; 23nL; Echo acoustic dispenser.\n3; Cell; 5uL; 500 cells per well.\n4: Incubation; 72hr; 37 C, 5% CO2, 95% humidity.\n5; Reagent; 3uL; CellTiter-Glo reagent (Promega).\n6; Incubation; 10min; room temperature.\n7; Detection; Luminescence; ViewLux plate reader (PerkinElmer).\nNOTES (numbers refer to Sequence numbers above\n1. Quantitative high-throughput screening (qHTS) of small molecule compounds was conducted on drug resistant SYKi MV4-11 cell line.\n2. Twenty-three nanoliter of small molecule compounds were added to each assay plates using the Echo acoustic dispenser (Beckman Coulter).\n3. Cells were seeded into the assay plates at a final density of 500 cells in 5uL of media per well using the Multidrop Combi dispenser.\n4. Plates were covered with stainless steel gasketed lids and incubated for 72 hours at standard cell culture conditions.\n5. Viability was assessed by adding 3uL of CellTiter-Glo detection reagent (Promega).\n6. Plates were covered with gasket lids and incubated for 10 minutes at room temperature.\n7. Luminescence was measured on a ViewLux plate reader (PerkinElmer)."}
{"smiles": "C/C=C(\\C)C(=O)OC[C@H]1O[C@@H](O[C@H]2[C@@H](O[C@H]3O[C@H](COC(=O)/C(C)=C/C)[C@@H](O)[C@H](O)[C@H]3O[C@@H]3O[C@H](COC(=O)/C(C)=C/C)[C@@H](O)[C@H](OC(=O)/C(C)=C/C)[C@H]3O)O[C@H](COC(=O)/C(C)=C/C)[C@@H](O)[C@@H]2O)[C@H](O)[C@@H](O)[C@@H]1O", "viability, % of control": "65.9% [at 9.25 µM]"}
{"smiles": "COc1ccc(C2(CNC(=O)c3ccc(NC(=O)c4ccco4)cc3)CCOCC2)cc1", "viability, % of control": "89.8%"}
{"smiles": "Brc1c(NC2=NCCN2)ccc2nccnc12", "viability, % of control": "83.6%"}
{"smiles": "O=C(Nc1ccccc1)N1CCN(c2nc(-c3ccccc3)ns2)CC1", "Potency": "16.4 µM (active)"}
{"smiles": "C[C@]12C[C@@H](O)[C@@H]3C[C@@]1(O[C@@H]1O[C@H](CO)[C@@H](O)[C@H](O)[C@H]1O)[C@]3(COC(=O)c1ccccc1)C(=O)O2", "viability, % of control": "98.4% [at 17.3 µM]"}
{"smiles": "COc1ccccc1-n1c(SCC(=O)Nc2nc3ccc(C)cc3s2)nc2c(c1=O)SCC2", "viability, % of control": "83.7% [at 17.3 µM]"}
{"smiles": "Cc1nc2c(-c3cnc(N)nc3)nc(N3CCOCC3)nc2n1C(C)C", "Potency": "326 nM (active) and 468 nM (active)"}
{"smiles": "C=C1C(=O)O[C@@H]2[C@H]3C(C)=CC(=O)C3=C(C)CC[C@@H]12", "Potency": "0.651 µM (active)"}
{"smiles": "CC1CCC2C(C)(C)C(O)CCC2(C)C12Cc1c(O)cc3c(c1O2)CN(C(CCC(N)=O)C(=O)O)C3=O", "note": "(stereo not given)", "viability, % of control": "79.1% [at 17.3 µM]"}
{"smiles": "C=CC(=O)Nc1ccc2ncnc(Nc3cccc(Br)c3)c2c1", "Potency": "2.31 µM (active)"}
{"smiles": "C/C=C(\\C)C(=O)OC[C@H]1O[C@H](O[C@H]2O[C@H](CO)[C@@H](O)[C@H](O)[C@H]2O[C@@H]2O[C@H](CO)[C@@H](O)[C@H](O)[C@H]2O)[C@H](O[C@@H]2O[C@H](CO)[C@@H](O)[C@H](O)[C@H]2O)[C@@H](O)[C@@H]1O", "viability, % of control": "88.8% [at 17.3 µM]"}
{"smiles": "COC(=O)C1=COC(OC2OC(CO)C(O)C(O)C2O)C2C(C)C(OC(C)=O)C(OC(=O)c3ccccc3)C12", "note": "(stereo not given)", "viability, % of control": "9.24% [at 17.3 µM]"}
{"smiles": "CC(=O)NCCc1c[nH]c2ccc(O)cc12", "viability, % of control": "74.5%"}
{"smiles": "NC(=O)c1cnc(NCCc2ccc(O)c(Cl)c2)nc1NCc1ccccc1", "Potency": "0.0259 µM (active)"}
{"smiles": "CN1C(=O)C(Cc2c[nH]c3ccccc23)NC1=S", "note": "(stereo not given)", "Potency": "8.33 µM (active)"}
{"smiles": "COc1ccc2nc3ccc(OC)cc3c(SCCCN)c2c1", "Potency": "2.31 µM (active)"}
{"smiles": "CC(C)(O)C1CCC(Nc2ccc3ncc(-c4cccc(C(F)(F)F)c4)n3n2)CC1", "note": "(stereo not given)", "Potency": "1.32 µM (active)"}
{"smiles": "O=C(OCC(O)CO[C@@H]1O[C@H](C(=O)O)[C@@H](O)[C@H](O)[C@H]1O)c1ccccc1", "note": "(stereo not given in full)", "viability, % of control": "96.5%"}
{"smiles": "CCC(=O)NCC[C@@H]1CCc2ccc3c(c21)CCO3", "viability, % of control": "102%"}
{"smiles": "Oc1ccc(CCNCCCCCCNCCc2ccccc2)cc1O", "Potency": "21.1 µM (active)"}
{"smiles": "CCC[C@@H]1O[C@@H]2C[C@H]3[C@@H]4CCC5=CC(=O)C=C[C@]5(C)[C@H]4[C@@H](O)C[C@]3(C)[C@]2(C(=O)CO)O1", "Potency": "8.2 µM (active)"}
{"smiles": "CCn1c(-c2nonc2N)nc2cnc(Oc3cccc(NC(=O)c4ccc(OCCN5CCOCC5)cc4)c3)cc21", "Potency": "3.66 µM (active) and 5.25 µM (active)"}
{"smiles": "COC(=O)C1=COC(O[C@@H]2O[C@H](CO)[C@@H](O)[C@H](O)[C@H]2O)[C@H]2[C@@H]1[C@H](OC(=O)CCc1ccc(O)cc1)C[C@]2(C)O", "note": "(stereo not given in full)", "viability, % of control": "96% [at 17.3 µM]"}
{"smiles": "COc1ccccc1NC(=O)Nc1ccc2ccccc2c1", "Potency": "20.6 µM (active)"}
{"smiles": "c1ccc(CNCc2ccc(CN3CCCNCCNCCCNCC3)cc2)nc1", "viability, % of control": "90.1%"}
{"smiles": "CC(C)CNc1ccnc(NCc2csc(-c3ccccc3)n2)n1", "Potency": "1.16 µM (active)"}
{"smiles": "CC1(C(=O)O)CC[C@]2(C(=O)OC3OC(CO)C(O)C(O)C3O)CC[C@]3(C)C(=CCC4[C@@]5(C)CC[C@H](OC6OCC(O)C(O)C6OC6OC(CO)C(O)C(O)C6O)C(C)(C)C5CC[C@]43C)C2C1", "note": "(stereo not given in full)", "viability, % of control": "78.9% [at 9.25 µM]"}
{"smiles": "COC1CCC(N2C(=O)CNc3ncc(-c4ccc(C(C)(C)O)nc4)nc32)CC1", "note": "(stereo not given)", "Potency": "4.17 µM (active)"}
{"smiles": "CC(=O)O[C@H]1C[C@@H]2CC[C@@H]3[C@H](CC[C@@]4(C)[C@H]3C[C@H]([N+]3(C)CCCCC3)[C@@H]4OC(C)=O)[C@@]2(C)C[C@@H]1N1CCCCC1", "viability, % of control": "71%"}
{"smiles": "CC[C@@H](C)Nc1cc(C(=O)NC2CC3CCC(C2)N3c2ccc(C(=O)C3CC3)cn2)c(C)cc1C(N)=O", "note": "(stereo not given in full)", "Potency": "0.0206 µM (active)"}
{"smiles": "CC(=O)OCC(=O)Nc1cc(C#N)cc(NC(=O)COC(C)=O)c1Cl", "viability, % of control": "88.1%"}
{"smiles": "CN[C@@H](C)C(=O)N[C@H](C(=O)N1CCC[C@H]1c1nc(C(=O)c2ccc(F)cc2)cs1)C1CCCCC1", "Potency": "1.05 µM (active)"}
{"smiles": "CC(=O)Nc1ccc(O)cc1", "viability, % of control": "83.6%"}
{"smiles": "C[C@@H]1C(=O)O[C@H]2C[C@]34[C@H]5C[C@@H](C(C)(C)C)[C@]36[C@@H](OC(=O)[C@H]6O)O[C@]4(C(=O)O5)[C@]21O", "viability, % of control": "96.1% [at 17.3 µM]"}
{"smiles": "COC1CC(O[C@H]2CC[C@]3(C)C4CC[C@@]5(C)C(=O)[C@]4(CC[C@@H]3C2)CC[C@@H]5C2=CC(=O)OC2)OC(C)C1OC1OC(COC2OC(CO)C(O)C(O)C2O)C(O)C(O)C1O", "note": "(stereo not given in full)", "Potency": "1.23 µM (active)"}
{"smiles": "CNCCc1ccccn1", "viability, % of control": "77.4%"}
{"smiles": "COc1cc(S(N)(=O)=O)cc(C(=O)O)c1OC", "viability, % of control": "91.8%"}
{"smiles": "CC(C)OC(=O)OCOP(=O)(CO[C@H](C)Cn1cnc2c(N)ncnc21)OCOC(=O)OC(C)C", "Potency": "9.44 µM (active)"}
{"smiles": "CCOC(=O)c1cccc(N)c1", "viability, % of control": "79.4%"}
{"smiles": "C=C1CCN([C@H](C)[C@](O)(Cn2cncn2)c2ccc(F)cc2F)CC1", "Potency": "14.6 µM (active)"}
